{"source": "paper PMC5540273", "about": "(PLoS ONE, 2017);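 further: KINOMEscan kinase panel screen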", "data": [{"test_system": "GAK", "details": "concentration: 1 μM, replicates: in singlicate; n = 1", "units": {"%Inh": "%"}, "values": [{"molecule": "C[C@@H]1CC[C@H](C(=O)NC2CCCCC2)CN1c1cc(-c2ccc3c(N)n[nH]c3c2)nc(N)n1", "note": "[GSK2291363]", "%Inh": 17}, {"molecule": "Cc1nc(N(C)[C@H]2CN(C(=O)CC#N)CC[C@H]2C)c2cc[nH]c2n1", "%Inh": 0}, {"molecule": "Nc1nccc2scc(-c3ccc4c(c3)CCN4C(=O)Cc3ccccc3)c12", "note": "[GSK2576924]", "%Inh": 0}, {"molecule": "COc1cc(OC)cc(-c2cc3cnc(N)nc3nc2NC(=O)NC(C)(C)C)c1", "%Inh": 0}, {"molecule": "O=C(Nc1n[nH]c2cc(-c3ccccc3F)ccc12)C1CC1", "note": "[SB-733371]", "%Inh": 0}, {"molecule": "CCCNC(=O)Nc1ccc(Oc2ncnc3ccn(C)c23)cc1", "%Inh": 3}, {"molecule": "COc1cc2ncn(-c3cc(OCc4ccncc4Br)c(C(N)=O)s3)c2cc1OC", "note": "[GW854278]", "%Inh": 58}, {"molecule": "Cc1nn2c(=O)cc(N3CCOCC3)nc2n1Cc1cccc(Cl)c1Cl", "note": "[GSK2342769]", "%Inh": 1}, {"molecule": "Cc1c(Cn2c(C)nn3c(=O)cc(N4CCO[C@H](C)C4)nc23)cccc1C(F)(F)F", "note": "[GSK2373690]", "%Inh": 52}, {"molecule": "COc1cc2nccc(Nc3ccc(OCc4ccc(NC(C)=O)cc4)cc3)c2cc1OC.Cl", "note": "[GW440135]", "%Inh": 7}, {"molecule": "Cc1cccc(-c2nc(Nc3ccc4c(cnn4C)c3)c3ccccc3n2)n1", "note": "[GW876731]", "%Inh": 19}, {"molecule": "CCCC(=O)Nc1n[nH]c2ncc(-c3cccc4ccccc34)cc12", "note": "[SB-642057]", "%Inh": 0}, {"molecule": "FC(F)(F)c1ccc(-c2ncn(CCCN3CCOCC3)c2-c2ccncc2)cc1", "note": "[SB-217780]", "%Inh": 0}]}]}
